# An excerpt weighted towards active compounds, which were near 3% of everything screened.
# PAFAH1B2 FP inh: PAFAH1B2 (human) inhibition | recombinant PAFAH1B2, FP-rhodamine activity probe, fluorescence polarization | P68402 | inhibition, % at 3.39 µM | 340,000 tested, 1.2% active | AID 492953;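 active means inhibition above the mean of all tested compounds plus 3 SD, cut at about 24% in these data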;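 further: 0% = enzyme with DMSO and 100% = wells lacking PAFAH1B2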
# PAFAH2 FP inh: inhibitors of human PAFAH2; recombinant PAFAH2, FP-rhodamine activity probe, fluorescence polarization; inhibition, % at 3.39 µM; 340,000 tested, 0.99% active; AID 492956;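 active means inhibition above the mean over all tested compounds plus 3 SD, cut at about 30% in these data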;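 further: inhibitors block probe labeling of enzyme so polarization drops; 0% = enzyme with DMSO and 100% = wells lacking PAFAH2 protein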
# pPAFAH FP inh: inhibitors of human plasma PAF acetylhydrolase (pPAFAH); inhibition, % at 3.39 µM; recombinant pPAFAH, FP-rhodamine probe fluorescence polarization; Q13093; 330,000 tested, 1.5% active;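 active means inhibition above the mean inhibition across the screen plus 3 SD, cut at about 25% in these data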;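 further: inhibitors block binding of the rhodamine activity-based probe so polarization drops; 0% = enzyme with DMSO and 100% = wells lacking pPAFAH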
# Target sequence (Q13093 whole entry, looked up): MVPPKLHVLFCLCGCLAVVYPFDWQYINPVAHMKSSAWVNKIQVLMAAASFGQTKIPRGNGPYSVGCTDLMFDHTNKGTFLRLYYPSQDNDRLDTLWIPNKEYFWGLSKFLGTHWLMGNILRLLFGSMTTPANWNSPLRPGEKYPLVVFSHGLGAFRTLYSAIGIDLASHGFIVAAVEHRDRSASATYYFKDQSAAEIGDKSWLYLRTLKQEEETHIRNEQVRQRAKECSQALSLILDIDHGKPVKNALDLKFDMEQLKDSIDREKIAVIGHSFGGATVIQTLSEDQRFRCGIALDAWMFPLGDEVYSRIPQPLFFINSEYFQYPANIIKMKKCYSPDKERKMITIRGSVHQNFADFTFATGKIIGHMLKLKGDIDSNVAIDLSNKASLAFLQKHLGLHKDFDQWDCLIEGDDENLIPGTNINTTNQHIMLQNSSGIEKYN
# PAFAH1B3 inh: blocks human PAF acetylhydrolase 1B catalytic subunit 3. recombinant PAFAH1B3, FP-rhodamine probe, fluorescence polarization. Q15102. 340,000 tested, 0.28% active. AID 492972. inhibition, % at 3.39 µM;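 active means inhibition above the screen-wide average of all tested compounds plus 3 SD, cut at about 25% in these data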;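 further: 0% = enzyme with DMSO only and 100% = wells lacking PAFAH1B3 protein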
# ATG4B inh: blocks human ATG4B protease cleavage of LC3 substrate | AID 504462 | 340,000 tested, 0.51% active | ATG4B cleavage of LC3-PLA2, NBD-HPC fluorescence, 1 h | inhibition, % at 8.33 µM; in the data active means inhibition above about 40%
# DAGLB inh: blocks human DAGLB lipase activity | inhibition, % at 5.17 µM | HEK293T DAGLB membrane lysate, EnzChek fluorogenic substrate | 340,000 tested, 0.059% active; in the data active means inhibition above about 34%;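 further: 0% = enzyme with vehicle and 100% = wells lacking enzyme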
# Active calls of the source: *; . = no result given.
SMILES,PAFAH1B2 FP inh,PAFAH2 FP inh,pPAFAH FP inh,PAFAH1B3 inh,ATG4B inh,DAGLB inh
CCn1c(SCc2nc3scc(-c4ccccc4)c3c(=O)[nH]2)nnc1-c1ccc(Cl)cc1,5,-11,-5,7,2,-4
Fc1cccc2sc(Nc3nnc(-c4ccccc4)o3)nc12,12,33*,25*,1,5,17
O=C(CSc1nc2ccccc2s1)NCCOc1ccccc1,27*,-6,12,4,-1,-3
O=C1CC(Nc2ccc(N3CCOCC3)cc2)C(=O)N1Cc1ccccc1 (stereo not drawn),2,25,34*,3,3,12
Cc1ccc(C(=O)O/N=C(\N)Cc2cccs2)c(Cl)c1,5,35*,12,1,13,-13
Clc1ccc(OCc2cc(-c3ccccc3)no2)c(Cl)c1,2,-4,3,0,3,-16
Clc1cccc(/C=N/Nc2nnc(Cl)c3ccccc23)c1,1,3,-5,3,2,-1
CC1(C)CC(=O)C=C(c2cccc3c2sc2ccccc23)C1,0,-5,3,-7,16,-5
Cc1ccc(SCCNC(=O)c2ccc([N+](=O)[O-])c(C)c2)cc1,28*,5,-6,12,8,-13
Nc1ccc(O)c(-c2nc3ccccc3s2)c1,0,2,34*,8,2,7
O=C(c1ccc(Br)cc1)N(Cc1ccco1)C1CCS(=O)(=O)C1 (stereo not drawn),4,0,1,0,7,0
O=S(=O)(Nc1ccc(Nc2ccccc2)cc1)c1ccc(F)cc1,6,11,26*,7,0,-2
O=C(/C(=N/N=C/c1ccc(O)c(O)c1)c1ccccc1)c1ccccc1,19,-9,30*,2,-4,8
CC(C)N(C(=O)[C@H]1C[C@H](CC(=O)NCCCN(C)C)C(=O)N2CCc3c([nH]c4cc(CCC(=O)N(C)C)ccc34)[C@]12C)C(C)C,-1,-2,3,0,-1,-1
Cc1sc(NC(=O)C2CCCCC2C(=O)O)c(C(N)=O)c1-c1ccc(C(C)(C)C)cc1 (stereo not drawn),26*,7,-7,-3,12,7
CCCn1c(CCNc2nc(-c3ccc(Cl)c([N+](=O)[O-])c3)cs2)nc2cc(Cl)c(Cl)cc21,8,10,10,-7,-14,-3
COc1ccc(-c2cc(C3CC3)nc3sc(C#N)c(N)c23)cc1,0,-5,31*,4,4,-3
O=C(COC(=O)c1cc(-c2ccco2)nc2ccccc12)NCc1ccc2c(c1)OCO2,0,2,26*,6,-12,3
O=C(/C=C/c1ccco1)NC(=S)Nc1ccc(O)c(-c2nc3ccccc3s2)c1,-3,13,25*,-1,-3,13
Cc1ccc(S(=O)(=O)N2[C@@H](c3ccccc3)C(C(=O)O)=CC[C@H]2c2ccc3c(c2)OCO3)cc1,14,-3,9,8,9,5
O=C(CSCc1ccccc1Cl)NNC(=S)Nc1ccccc1,8,8,29*,-5,5,2
Cn1nc(C(=O)NCCc2ccc(Cl)cc2)c2c1-c1ccccc1S(=O)(=O)C2,35*,1,6,0,-5,1
COc1ccccc1-c1nnc2sc(COc3ccc(Cl)cc3)nn12,26*,6,1,-3,2,2
CC(C(=O)NCCc1ccccc1)N1c2cccc3cccc(c23)S1(=O)=O (stereo not drawn),4,5,3,7,-13,-2
CC(=O)C1=C(O)C(=CC=Cc2ccccc2)OC1=O,.,.,.,.,.,10
SMILES,PAFAH1B2 FP inh,PAFAH2 FP inh,pPAFAH FP inh,PAFAH1B3 inh,ATG4B inh,DAGLB inh
O=C(/C=C/c1ccccc1[N+](=O)[O-])OCC(=O)c1ccccc1,4,29,25*,1,38,-4
CCOc1ccccc1NC(=O)CCNC(=O)N1CC(=O)Nc2ccccc21,.,.,.,.,.,-2
COc1cc(NC(=O)CSc2ncnc3sc4c(c23)CCCC4)c(C(=O)O)cc1OC,6,21,26*,10,15,8
CC(CC(=O)Nc1nc2ccccc2[nH]1)n1ccnc1 (stereo not drawn),7,9,2,5,-6,0
O[C@@H]1CN(CC2CCCCC2)[C@@H](c2ccc(Cl)cc2)C[C@H]1n1cc(-c2ccc(F)cc2)nn1,.,.,.,.,.,-2
CCOC(=O)NC1(Nc2cccc(Cl)c2)Oc2ccccc2O1,-3,-3,33*,8,4,-2
O=C(Cn1sc2ccccc2c1=O)N1CCN(C(=O)c2ccco2)CC1,0,-3,22,5,-1,-1
Cc1cc(C)c(CN2CCN(C(=O)Cn3cnc4c(NCc5ccccc5)ncnc43)CC2)c(C)c1,0,1,-22,0,-10,-1
CCOC(=O)c1c(C)[nH]c(C)c1C(=O)COC(=O)c1cccs1,4,11,0,12,-1,-1
CC1CN(S(=O)(=O)c2cccc(C(=O)NCCC3=CCCCC3)c2)CC(C)O1 (stereo not drawn),2,-2,-4,-2,-10,-2
Cc1cc2c(cc1S(=O)(=O)NCC(C)c1ccccc1)n(C)c(=O)c(=O)n2C (stereo not drawn),26*,-6,1,6,-6,-5
Cc1ccc(S(=O)(=O)N2[C@@H](c3ccc(Cl)cc3)C(C(=O)O)=C[C@H]2C(C)(C)C)cc1,51*,-2,1,3,.,4
CC1CCCC/C1=N\NC(=S)Nc1ccccc1 (stereo not drawn),2,2,3,1,-2,1
CCN(CC(=O)Nc1ccccc1OC)C(=O)CCOc1ccc(C(C)(C)C)cc1,30*,4,8,-2,-10,-5
CC(=O)c1cccc(NC(=O)COC(=O)c2ccccn2)c1,-1,-4,4,-4,-8,1
S=C(NCCc1ccc(Cl)cc1)NC1CC1,42*,0,2,2,2,1
O=C(COC(=O)CCNS(=O)(=O)c1ccc(Cl)cc1)NCc1ccco1,14,3,27*,2,-10,0
O=C(CSc1ccccc1)NCC1(N2CCCCC2)CCCCC1,-2,0,34*,5,4,-3
O=C(CCN1C(=O)/C(=C/c2ccccc2)SC1=S)N[C@@H](CO)Cc1ccccc1,43*,-5,1,3,9,7
CCOC(=O)c1ccccc1NC(=O)CSc1nnc(C)c(=O)[nH]1,34*,7,2,12,3,-1

# Source: PubChem BioAssay (several laboratories)
